Only some compounds are listed: those with a hit (about 6.9% of all), similar ones and a draw of the others.
NS3h inh CB – hepatitis C NS3 helicase inhibition, primary screen | NS3h Cy5-dT15 DNA binding, fluorescence polarization | inhibition, % at 100 µM | 16,000 compounds, 1.6% hits | AID 687043;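 active means inhibition above the average over every tested compound plus 3 SD, cut at about 40% in these data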
Cy5 interf NS3h – enhances or quenches Cy5 fluorescence in NS3h assay. Cy5-dT15 DNA with NS3h, fluorescence interference; actives lie on both sides; signal over control mean, under 1 quenches. fluorescence interference ratio at 100 µM. 16,000 compounds, 6% hits;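 active means compound fluorescence over control fluorescence at most 0.8, a quencher, or at least a set upper limit, an enhancer; inactive means ratio between 0.8 and the set upper limit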
NS3h confirm – confirmation of hepatitis C virus NS3 helicase inhibitors | NS3h binding to Cy5-dT15 DNA, fluorescence polarization | inhibition, % at 100 µM | shares compounds with NS3h inh CB | 240 compounds, 20% hits;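 active means percent inhibition of 50% or more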
SSB FP counter – disrupts E. coli SSB binding to DNA in counter-screen; AID 720486; inhibition, % at 100 µM; shares compounds with NS3h inh CB; 240 compounds, 40% hits; E. coli SSB binding Cy5-dT15, fluorescence polarization;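 active means inhibition of at least 50%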;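 further: displacers lower Cy5 polarization so higher inhibition means more SSB displaced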
Target sequence (P0AGE0 whole entry, looked up): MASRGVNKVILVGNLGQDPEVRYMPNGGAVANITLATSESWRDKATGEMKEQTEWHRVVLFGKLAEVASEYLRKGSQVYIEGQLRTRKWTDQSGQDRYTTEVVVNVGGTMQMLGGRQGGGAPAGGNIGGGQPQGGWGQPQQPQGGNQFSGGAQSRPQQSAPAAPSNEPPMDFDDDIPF
Cy5 SSB fluor CB – enhances or quenches Cy5-DNA fluorescence with E. coli SSB. shares compounds with NS3h inh CB. Cy5-dT15/E. coli SSB fluorescence interference; actives lie on both sides. fluorescence interference ratio at 100 µM. 240 compounds, 8% hits. AID 720487;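 active means fluorescence interference ratio at or above 1.2, signal boosting, or at or below 0.8, signal quenching; inactive means ratio between 0.8 and 1.2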
Cy5 fluor confirm – confirmation counter-screen for HCV NS3 helicase inhibitors: fluorescence interference; shares compounds with NS3h inh CB; Cy5-dT15 DNA/NS3h fluorescence interference counterscreen; fluorescence interference ratio at 100 µM, hits read low; 240 compounds, 44% hits; AID 720489;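 active means fluorescence interference ratio at or below 0.8 quencher or at or above a set limitenhancer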
Hits are given with their value; i = inactive; nt = no result given.

SMILES | NS3h inh CB | Cy5 interf NS3h | NS3h confirm | SSB FP counter | Cy5 SSB fluor CB | Cy5 fluor confirm
O=Cc1cn(Cc2ccccc2F)c2ccccc12 | i | i | nt | nt | nt | nt
O=C1NC(=S)N(c2ccc(Br)cc2)C(=O)/C1=C/c1ccc(-c2ccc(C(=O)O)cc2)o1 | i | i | nt | nt | nt | nt
O=[N+]([O-])c1ccc(NCC(O)c2ccccc2)c2ncccc12 (centres undefined) | i | 0.65 | nt | nt | nt | nt
Cc1ccc(N2C(=O)NC(=O)/C(=C\c3ccc(-c4ccc(Cl)c(C(=O)O)c4)o3)C2=O)cc1 | 62 | i | 75 | 62 | i | i
O=C1NC(=O)C(=Cc2ccccc2OCCOc2ccc([N+](=O)[O-])cc2)C(=O)N1 | i | i | nt | nt | nt | nt
O=C1NC(=O)C(=Cc2ccc(-c3ccc(C(=O)O)cc3)o2)C(=O)N1 | 69 | i | i | i | i | 0.8
COc1ccc(C2c3c(c4ccccc4oc3=O)Oc3c2c(=O)oc2ccccc32)cc1Cn1nc(C)c([N+](=O)[O-])c1C | i | i | nt | nt | nt | nt
CC(C)Oc1ccc(Br)cc1C=C1C(=O)NC(=O)NC1=O | i | i | nt | nt | nt | nt
CCN1CCN(c2ccc(C(F)(F)F)cn2)CC1 | i | i | nt | nt | nt | nt
CCN1CCC2(CC1)CC(C)c1cccc(C)c1N2 (centres undefined) | i | i | nt | nt | nt | nt
O=C1NC(=O)C(=Cc2ccc(O)c(O)c2)C(=O)N1 | i | i | nt | nt | nt | nt
O=C1NC(=O)C(=Cc2ccccc2OCc2ccccc2Cl)C(=O)N1 | 56 | 0.58 | i | i | i | 0.73

Bioassay records (PubChem BioAssay)
